PubChem BioAssay (NCI)
The panel holds about 79,000 compounds, 15% with a hit somewhere; the sample as a whole holds those more often. Calls of active or inactive are those of the source. Cut-off read from the data, not from the text of the source: active = growth inhibition above about 70%; inactive = the rest.

Legend:
[1] = NCI Yeast Anticancer Drug Screen. Data for the rad52 strain (AID 147);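 note: 0% = growth of vehicle-treated control cultures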; settings: S. cerevisiae rad52 mutant growth inhibition, stronger effect = higher value
How it was run: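 Genetically altered yeast (DNA damage repair defect) treated with compound; inhibition calculated relative to vehicle.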

[2] = NCI Yeast Anticancer Drug Screen. Data for the wt1 strain (AID 149);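 note: 0% = growth of vehicle-treated wt1 cultures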; settings: S. cerevisiae wt1 strain (SPY 50644) growth inhibition, stronger effect = higher value
How it was run: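 Each compound is tested on wt1 yeast and the loss of growth versus vehicle gives the inhibition value.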

[3] = NCI Yeast Anticancer Drug Screen. Data for the rad50EPP+ strain (AID 151);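 note: 0% = growth of vehicle-treated control cultures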; settings: S. cerevisiae rad50 mutant strain, stronger effect = higher value
How it was run: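 Strain rad50EPP+; compound exposure; % growth inhibition vs vehicle.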

[4] = NCI Yeast Anticancer Drug Screen. Data for the mgt1 strain (AID 153); settings: S. cerevisiae mgt1 mutant growth inhibition, stronger effect = higher value
How it was run: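 Read-out: yeast growth inhibition vs vehicle control. Strain mgt1, drawn from a panel altered in DNA damage repair or cell cycle control.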

[5] = NCI Yeast Anticancer Drug Screen. Data for the rad50 strain (AID 155);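 note: 0% = growth of vehicle-only cultures of the same strain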; settings: S. cerevisiae rad50 strain growth inhibition, stronger effect = higher value
How it was run: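 Vehicle-treated cultures provide the reference for the growth inhibition reported for compound-exposed, repair-deficient yeast.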

[6] = NCI Yeast Anticancer Drug Screen. Data for the mec2-1 strain (AID 157); settings: S. cerevisiae mec2-1 strain, stronger effect = higher value
How it was run: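 Cells of the genetically defined mec2-1 yeast strain are incubated with test compound. Inhibition of growth is calculated against vehicle-treated controls.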

[7] = NCI Yeast Anticancer Drug Screen. Data for the rad14 strain (AID 159);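 note: 0% = growth of vehicle-treated control cultures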; settings: S. cerevisiae rad14 strain growth inhibition, stronger effect = higher value
How it was run: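 Inhibition of growth is reported for a repair-deficient yeast mutant following compound treatment, calculated relative to cultures that received vehicle.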

[8] = NCI Yeast Anticancer Drug Screen. Data for the sgs1 mgt1 strain (AID 161);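 note: 0% = growth of cultures given vehicle only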; settings: S. cerevisiae sgs1 mgt1 strain, stronger effect = higher value
How it was run: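 Test agents were incubated with a DNA-repair-mutant yeast strain. Growth was then read and compared against vehicle-treated controls.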

[9] = NCI Yeast Anticancer Drug Screen. Data for the CLN2oe strain (AID 163);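 note: 0% = growth of vehicle-only control cultures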; settings: S. cerevisiae CLN2oe strain, stronger effect = higher value
How it was run: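 Strain altered in cell-cycle control, incubated with compound; growth compared to solvent-treated controls.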

[10] = NCI Yeast Anticancer Drug Screen. Data for the cln2 rad14 strain (AID 165);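 note: 0% = growth equal to vehicle treated cultures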; settings: S. cerevisiae cln2 rad14 strain, stronger effect = higher value
How it was run: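 The screen exposed genetically defined yeast (cln2 rad14) to test compounds and scored growth inhibition relative to vehicle-treated controls.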

[11] = NCI Yeast Anticancer Drug Screen. Data for the bub3 strain (AID 167); settings: S. cerevisiae bub3 mutant strain, stronger effect = higher value
How it was run: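 Mutant yeast screening strain plus compound; vehicle-treated cultures serve as the 0% inhibition reference.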

[12] = NCI Yeast Anticancer Drug Screen. Data for the wt2 strain (AID 169); settings: S. cerevisiae wt2 strain growth inhibition, stronger effect = higher value
How it was run: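 Steps: yeast strain treated with compound; growth recorded; inhibition calculated relative to cultures given vehicle alone.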

[13] = NCI Yeast Anticancer Drug Screen. Data for the sgs1 strain (AID 173);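 note: 0% = growth of vehicle-only control cultures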; settings: S. cerevisiae sgs1 mutant, stronger effect = higher value
How it was run: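 Inhibition of yeast growth served as the measure. The mutant strain was treated with each compound, and growth was normalised to cultures receiving vehicle alone.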

[14] = NCI Yeast Anticancer Drug Screen. Data for the mlh1 rad18 strain (AID 175); settings: S. cerevisiae mlh1 rad18 strain growth inhibition, stronger effect = higher value
How it was run: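 Compound-treated yeast growth, normalised to vehicle controls. Strain bears defined DNA repair mutations.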

[15] = NCI Yeast Anticancer Drug Screen. Data for the rad18 strain (AID 177); settings: S. cerevisiae rad18 mutant growth inhibition, stronger effect = higher value
How it was run: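 Inhibition values reflect reduced yeast growth compared with vehicle-treated controls, using a strain engineered with a DNA damage repair defect.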

[16] = NCI Yeast Anticancer Drug Screen. Data for the mlh1 strain (AID 171);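 note: 0% = growth of vehicle-treated control cultures of the same strain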; settings: S. cerevisiae mlh1 strain growth inhibition, stronger effect = higher value
How it was run: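 Yeast screen: mutant strain plus compound, growth scored against vehicle control wells.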

[17] = at 5.0 µM (retest, dose inferred, filed as 0.5)
[18] = at 50.0 µM (retest, dose inferred, filed as 5.0)

Measured: growth inhibition

N#Cc1cc(N(CCCl)CCCl)c([N+](=O)[O-])cc1[N+](=O)[O-]
inactive: [1]; at 1.2 µM 7% | [1]; at 3.7 µM 19% | [1]; at 11.0 µM 28% | [1]; at 33.0 µM 67% | [2]; at 1.2 µM -6% | [2]; at 3.7 µM 4% | [2]; at 11.0 µM -7% | [2]; at 33.0 µM 2% | [2]; at 100.0 µM 58% | [3]; at 1.2 µM 15% | [3]; at 3.7 µM 17% | [3]; at 11.0 µM 11% | [3]; at 33.0 µM 32% | [3]; at 100.0 µM 39% | [4]; at 1.2 µM -2% | [4]; at 3.7 µM -8% | [4]; at 11.0 µM -4% | [4]; at 33.0 µM 28% | [5]; at 1.2 µM -4% | [5]; at 3.7 µM -8% | [5]; [17] 5% | [5]; at 11.0 µM 10% | [5]; at 33.0 µM 40% | [5]; [18] 42% | [5]; at 100.0 µM 65% | [6]; at 1.2 µM 22% | [6]; at 3.7 µM 24% | [6]; [17] -43% | [6]; at 11.0 µM 23% | [6]; at 33.0 µM 28% | [6]; [18] 11% | [6]; at 100.0 µM 67% | [7]; at 1.2 µM 3% | [7]; at 3.7 µM 7% | [7]; at 11.0 µM 19% | [7]; at 33.0 µM 61% | [8]; [17] -19% | [8]; [18] 46% | [9]; at 1.2 µM 2% | [9]; at 3.7 µM 6% | [9]; at 11.0 µM -2% | [9]; at 33.0 µM 14% | [10]; [17] 11% | [10]; [18] 43% | [11]; at 1.2 µM 11% | [11]; at 3.7 µM 10% | [11]; [17] -11% | [11]; at 11.0 µM -7% | [11]; at 33.0 µM 31% | [11]; [18] 40% | [12]; at 1.2 µM 4% | [12]; at 3.7 µM 6% | [12]; at 11.0 µM 8% | [12]; at 33.0 µM 36% | [13]; at 1.2 µM 29% | [13]; at 3.7 µM 31% | [13]; at 11.0 µM 44% | [14]; [17] 21% | [15]; at 1.2 µM 64%
active: [1]; at 100.0 µM 85% | [4]; at 100.0 µM 87% | [5]; at 50.0 µM 87.4% | [6]; at 50.0 µM 88.8% | [7]; at 100.0 µM 88% | [8]; at 50.0 µM 90.3% | [9]; at 100.0 µM 71% | [10]; at 50.0 µM 79.5% | [11]; at 50.0 µM 84.9% | [11]; at 100.0 µM 79% | [12]; at 100.0 µM 80% | [13]; at 33.0 µM 82% | [13]; at 100.0 µM 92% | [14]; [18] 76% | [14]; at 50.0 µM 80.5% | [15]; at 3.7 µM 82% | [15]; at 11.0 µM 89% | [15]; at 33.0 µM 95% | [15]; at 100.0 µM 95%

Cc1ccc2c(c1)C1(C)c3cc(C)ccc3SP1S2 (stereo unspecified)
active: [5]; at 50.0 µM 71.7% | [10]; [18] 71% | [14]; [18] 74%
inactive: [1]; at 1.2 µM 20% | [1]; at 3.7 µM 22% | [1]; at 11.0 µM 20% | [1]; at 33.0 µM 51% | [1]; at 100.0 µM 55% | [2]; at 1.2 µM 19% | [2]; at 3.7 µM 9% | [2]; at 11.0 µM 25% | [2]; at 33.0 µM 26% | [2]; at 100.0 µM 36% | [3]; at 1.2 µM 4% | [3]; at 3.7 µM 7% | [3]; at 11.0 µM 17% | [3]; at 33.0 µM 47% | [3]; at 100.0 µM 50% | [4]; at 1.2 µM 10% | [4]; at 3.7 µM 3% | [4]; at 11.0 µM 9% | [4]; at 33.0 µM 37% | [4]; at 100.0 µM 43% | [5]; at 1.2 µM 17% | [5]; at 3.7 µM 11% | [5]; [17] -4% | [5]; at 11.0 µM 18% | [5]; at 33.0 µM 39% | [5]; [18] 51% | [5]; at 100.0 µM 54% | [6]; at 1.2 µM 11% | [6]; at 3.7 µM 21% | [6]; [17] -12% | [6]; at 11.0 µM 18% | [6]; at 33.0 µM 30% | [6]; [18] 17% | [6]; at 50.0 µM 40.1% | [6]; at 100.0 µM 30% | [7]; at 1.2 µM 0% | [7]; at 3.7 µM -10% | [7]; at 11.0 µM -23% | [7]; at 33.0 µM 15% | [7]; at 100.0 µM 29% | [8]; [17] 6% | [8]; [18] 54% | [8]; at 50.0 µM 63% | [9]; at 1.2 µM 15% | [9]; at 3.7 µM -13% | [9]; at 11.0 µM -14% | [9]; at 33.0 µM 25% | [9]; at 100.0 µM 4% | [10]; [17] 28% | [10]; at 50.0 µM 52.9% | [11]; at 1.2 µM 23% | [11]; at 3.7 µM 18% | [11]; [17] -3% | [11]; at 11.0 µM 20% | [11]; at 33.0 µM 22% | [11]; [18] 59% | [11]; at 50.0 µM 42.8% | [11]; at 100.0 µM 42% | [12]; at 1.2 µM 13% | [12]; at 3.7 µM 1% | [12]; at 11.0 µM 18% | [12]; at 33.0 µM 36% | [12]; at 100.0 µM 50% | [16]; at 1.2 µM -5% | [16]; at 3.7 µM -22% | [16]; at 11.0 µM -3% | [16]; at 33.0 µM 26% | [16]; at 100.0 µM 39% | [13]; at 1.2 µM 6% | [13]; at 3.7 µM 4% | [13]; at 11.0 µM 18% | [13]; at 33.0 µM 46% | [13]; at 100.0 µM 51% | [14]; [17] 4% | [14]; at 50.0 µM 46.9% | [15]; at 1.2 µM 8% | [15]; at 3.7 µM -3% | [15]; at 11.0 µM 7% | [15]; at 33.0 µM 27% | [15]; at 100.0 µM 52%
